Screening results: PubChem, National Center for Advancing Translational Sciences (NCATS)
Pf growth 48h: Primary qHTS for delayed death inhibitors of the malarial parasite plastid, 48 hour incubation; AID 504832, 2011; Potency, µM (series often up to 28.7 µM), without a hit: at the highest dose activity change, negative = inhibition, actives largely listed as inhibitors; 310,000 compounds, 5.9% hits; P. falciparum luciferase growth in erythrocytes, 48 h; further: potency means the concentration at half of the fitted maximal effect; on the % scale 0 is the no-effect control and ±100 the full control effect
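Parasite viability was followed by luminescence of a genomically integrated firefly luciferase. Cultures held 0.1% parasitemia at 2% hematocrit (final), incubated under 5% CO2 at 37 C.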
Pf growth 96h: Primary qHTS for delayed death inhibitors of the malarial parasite plastid, 96 hour incubation; P. falciparum luciferase reporter growth, 96 h; Potency, µM (highest dose often 28.7 µM), without a hit: at the top dose activity change, negative = inhibition, hits mostly inhibitors; 320,000 compounds, 6.9% hits; further: potency means the concentration at half of the fitted maximal effect; on the % scale 0 is the no-effect control and ±100 the full control effect
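Luminescence readout: decreased luciferase signal marks inhibited growth of reporter-expressing P. falciparum in infected red cells (2% hematocrit, 0.05% parasitemia final), exposed to compound two generations (96 h, 37 C, 5% CO2).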
Shiga inhibitor: A qHTS for Small Molecule Inhibitors of Shiga Toxin; Vero cells, Shiga toxin protein synthesis inhibition reporter; inhibition, % at 38.7 µM; 290,000 compounds, 9.2% hits; AID 2315, 2010; in the data active means inhibition mostly above about 28%, no sharp cut-off; inactive means mostly below about 43%; further: 0% is about no effect
CHX counter: Cycloheximide Counterscreen for Small Molecule Inhibitors of Shiga Toxin. cell reporter, cycloheximide protein synthesis inhibition counterscreen. max response, %. 300,000 compounds, 12% hits; in the data active means max response mostly above about 13%, no sharp cut-off; inactive means mostly below about 14%; further: read at 38.3 µM for the half of the compounds with a filed dose; 0% is about no effect
LmPK inh: qHTS Assay for Inhibitors of Leishmania Mexicana Pyruvate Kinase (LmPK) | 290,000 compounds, 0.37% hits | Q27686 | Potency, µM (titrated, usually from 57.5 µM), for the others: at the highest dose activity change, negative = inhibition, actives largely listed as inhibitors | purified LmPK, Kinase-Glo ATP luminescence, 1 h; further: potency means the concentration at half of the fitted maximal effect; on the % scale 0 is the no-effect control and ±100 the full control effect
Target sequence (Q27686 whole entry, looked up): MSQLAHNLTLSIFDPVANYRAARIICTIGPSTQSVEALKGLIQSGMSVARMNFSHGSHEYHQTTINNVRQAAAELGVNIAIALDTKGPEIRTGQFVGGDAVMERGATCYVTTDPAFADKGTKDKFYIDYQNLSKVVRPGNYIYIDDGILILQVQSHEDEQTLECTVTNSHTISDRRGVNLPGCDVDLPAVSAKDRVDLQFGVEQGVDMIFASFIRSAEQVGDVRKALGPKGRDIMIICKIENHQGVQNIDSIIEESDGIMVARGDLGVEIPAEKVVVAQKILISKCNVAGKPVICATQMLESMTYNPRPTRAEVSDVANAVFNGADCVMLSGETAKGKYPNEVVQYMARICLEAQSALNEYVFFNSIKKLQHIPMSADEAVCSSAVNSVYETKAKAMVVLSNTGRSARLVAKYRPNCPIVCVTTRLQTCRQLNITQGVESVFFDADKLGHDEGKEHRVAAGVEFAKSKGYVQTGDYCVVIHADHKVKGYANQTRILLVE
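Purified LmPK (0.1 nM) converted ADP (0.1 mM) to ATP with PEP (0.5 mM) in imidazole buffer pH 7.2 with KCl and MgCl2, 1 h at room temperature. ATP was read by Kinase-Glo luminescence; data normalized to uninhibited and no-enzyme controls.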
* hit, by the source's call; ? = inconclusive; . = no result shown; [ ] = dose if it differs, or a comment. Most compounds without a hit are left out; they make up all but 22% or so of the library. Unless noted, the call rests on the fitted dose curve; in most records, active means well fitted inhibition curve with a large enough effect; inconclusive means small, poorly fitted or top-dose-only effect, or another doubt; inactive means no such curve, though single readings can be large or run the other way.

SMILES | Pf growth 48h | Pf growth 96h | Shiga inhibitor | CHX counter | LmPK inh
CC1CCN(C(=O)CNC(=O)c2cccc(OC(F)F)c2)CC1 | 58% | 14% | 49* | 18* | -2%
CCOc1ccc(NC(=O)C2CCN(C(=O)C3CC(=O)N(c4ccc(C)cc4)C3)CC2)cc1 (configuration not stated) | -16% | ? | 0 | -1 | -1%
Cc1ccc(Sc2ccc(CN3CCCCC3)cc2[N+](=O)[O-])cc1 | ? | ? | -16 | -1 | 0%
CCc1ccc(NC(=O)c2cc(CC(C)C)on2)cc1 | 88% | ? | 39* | 33* | 0%
CCOC(=O)Cc1csc(NC(=S)NC(=O)c2cc(OC)c(OC)c(OC)c2)n1 | -8% | 12% | -6 | -4 | 3%
COCCN(C(=O)c1ccccc1)c1nc(-c2ccc(OC)cc2)cs1 | ? | ? | 5 | 1 | -13%
COc1ccc(NC(=S)Nc2ccccn2)c(OC)c1 | 71% | 76% | 120* | 35* | 0%
O=c1oc(-c2cccs2)nc2sc3c(c12)CCCCC3 | 21% | 32% | 59* | 26* | -2%
O=C(CNC(=O)c1ccc(F)cc1)c1ccc(Cl)cc1 | ? | -7% | 69* | 46* | -7%
CCn1cc(C(=O)N(C)c2ccc(OC)cc2OC)c2cc(OC)c(OC)cc2c1=O | -4% | 1% | 58* | 47* | 2%
O=C(NC1CCCCC1)C(c1ccc(F)cc1)N(C(=O)c1csnn1)C1CCCC1 (configuration not stated) | ? | ? | -6 | -2 | 17%
CCCCCCSc1ncc(C#N)c(N)n1 | 29% | -26% | 37* | 29* | -2%
CCCC[n+]1ccn(-c2nc3ccccc3nc2[N-]S(=O)(=O)c2cccs2)c1 | ? | 5.9µM* | 11 | 2 | -2%
COc1ccc(-c2nnc(SCC(=O)Nc3ccc(C)cc3)n2C)cc1 | -12% | 5.2µM* | -15 | -3 | 0%
CCNC(=O)c1sc(-c2ccccc2)nc1C | 87% | . | 66* | 45* | -2%
CCOC(=O)C(C)c1c(C(=O)c2ccc(C)nc2)c2ccccc2n1C (configuration not stated) | 3.7µM* | 4.7µM* | -9 | 7 | 1%
O=C(N/N=C/c1ccc(OCC(=O)N2CCCCC2)cc1)c1ccccc1 | ? | ? | 40 | 30* | 2%
COc1ccc(-c2nnn(Cc3ccccc3)n2)cc1OC | -5% | 38% | . | 11* | 3%
Cc1c2cnn(CC(=O)N3CCC4(CC3)OCCO4)c(=O)c2c(C)n1Cc1ccccc1Cl | 0% | -2% | 14 | 14* | -1%
CCOC(=O)Cc1csc(NC(=O)/C=C/c2ccco2)n1 | 59% | -8% | 59* | 25* | 1%
O=C(Nc1ccc(S(=O)(=O)N2CCOCC2)cc1)c1ccc(S(=O)(=O)N2CCOCC2)cc1 | -4% | 12µM* | 5 | 16 | -7%
COc1cccc(NC2=C(Cl)C(=O)OC2OC(=O)c2ccco2)c1 (configuration not stated) | 0% | -59% | -5 | -6 | 3%
O=C(CN1C(=O)C2C3C=CC(C3)C2C1=O)NCc1ccccc1 (configuration not stated) | 2% | 57% | -23 | -4 | -3%
CC1CC1C(=O)Nc1nc(-c2ccccc2)cs1 (configuration not stated) | . | 3% | 84* | 39* | 2%
COc1ccc(C(=O)COC(=O)c2cc(=O)[nH]c3ccccc23)c(OC)c1 | 30% | 103% | . | . | .
SMILES | Pf growth 48h | Pf growth 96h | Shiga inhibitor | CHX counter | LmPK inh
O=C(NC1C2CC3CC(C2)CC1C3)c1ccc2c(c1)OCO2 (configuration not stated) | -5% | ? | 36* | 28* | -4%
COc1ccc(/C=N/Nc2nncc3ccccc23)cc1 | 38% | -16% | 9 | 25* | 11µM*
Cc1nn(-c2ccccc2)c2sc(C(=O)c3c(N)n(C)c(=O)n(C)c3=O)cc12 | 1.5µM* | ? | 16 | 7 | 0%
O=C(c1ccc(-c2ccccc2)cc1)c1ccccc1C(=O)N1CCOCC1 | 20% | . | -16 | 14 | 4%
NC(=NCCc1ccccc1)NS(=O)(=O)c1ccccc1F | 9% | 24% | -4 | -2 | 1%
O=C(COC(=O)c1ccc(Br)o1)Nc1nc2ccccc2s1 | 8% | 43% | 3 | 1 | 3%
COc1ccc(C(=O)COc2ccc3c(C)cc(=O)oc3c2)cc1 | 9% | ? | . | -3 | 4%
COCCNC(=O)NC(=O)CN1C(=O)NC(Cc2c[nH]c3ccccc23)C1=O (configuration not stated) | 10% | 38% | -6 | -1 | 7%
O=C(CCN1CCOCC1)NNC(=S)NC(=O)c1ccc(Br)cc1 | ? | 13% | -7 | -1 | 8%
Cc1ccc(C(=O)CCC(=O)Nc2ccc(Cl)c(S(=O)(=O)Nc3cccc(Cl)c3)c2)cc1 | 5% | 31% | -15 | -1 | 0%
CCOC(=O)c1ccc(CN2Cc3ccccc3C2=O)cc1 | . | 4% | 18 | 9 | 0%
O=c1sc2ccccc2c(N2CCOCC2)c1[N+](=O)[O-] | -13% | 28% | 7 | -1 | -19%
COC(=O)c1c(NC(=O)C2CCCCC2C(=O)O)sc2c1CCCCC2 (configuration not stated) | -5% | -5% | 84* | 40* | 1%
O=C(COc1ccc(Cl)cc1Cl)NC(=O)N1CCOCC1 | 94% | . | 93* | 35* | -4%
CCCCNc1nc(N)nc(-c2cc(Cl)ccc2O)n1 | 224% | 361% | 79* | 74* | 1%
CCCCn1c(NCc2cccs2)nc2ccccc21 | ? | -1% | 24 | -1 | 1%
CS(=O)(=O)N(Cc1ccccc1)c1ccc(C(=O)Nc2ccccc2C(=O)O)cc1 | ? | 14% | . | 1 | 6%
CC(C)C[C@H](NC(=O)CNC(=O)[C@H](C)NC(=O)[C@H](CC(C)C)NC(=O)[C@H](CCCNC(=N)N)NC(=O)[C@H](Cc1cnc[nH]1)NC(=O)[C@@H](NC(=O)[C@@H](NC(=O)[C@@H]1CSSC[C@H](NC(=O)[C@@H](N)CO)C(=O)N[C@@H](CC(N)=O)C(=O)N[C@@H]([C@@H](C)O)C(=O)N[C@@H](C)C(=O)N[C@@H]([C@@H](C)O)C(=O)N1)C(C)C)[C@@H](C)O)C(=O)N[C@@H](CC(C)C)C(=O)N[C@@H](CO)C(=O)N[C@@H](CCCNC(=N)N)C(=O)N[C@@H](CO)C(=O)NCC(=O)NCC(=O)N[C@H](C(=O)N[C@H](C(=O)N[C@@H](CCCCN)C(=O)N[C@@H](CC(=O)O)C(=O)N[C@@H](CC(N)=O)C(=O)N[C@@H](Cc1ccccc1)C(=O)N[C@H](C(=O)N1CCC[C@H]1C(=O)N[C@H](C(=O)N[C@@H](CC(N)=O)C(=O)N[C@H](C(=O)NCC(=O)N[C@@H](CO)C(=O)N[C@@H](CCCCN)C(=O)N[C@@H](C)C(=O)N[C@@H](Cc1ccccc1)C(N)=O)C(C)C)[C@@H](C)O)C(C)C)C(C)C)C(C)C | . | . | -8 | -5 | .
COc1cccc(NC(=O)COC(=O)/C=C/c2c(C)nn(-c3ccccc3)c2C)c1 | -22% | -13% | . | . | .
COc1cc(-c2cc(C(=O)N(C)Cc3ccccc3)c3ccccc3n2)cc(OC)c1OC | 13µM* | ? | 7 | -1 | -1%
CCc1ccc(NS(=O)(=O)c2ccc3[nH]cc(C(=O)NCC4CCCO4)c(=O)c3c2)cc1 (configuration not stated) | ? | ? | 128 | 27* | 5%
CCCOc1ccc(/C=N/NC(=S)Nc2ccccc2[N+](=O)[O-])c(O)c1 | 2.6µM* | ? | 75* | 93* | 4%
O=S(=O)(Nc1cccc(-n2cnnn2)c1)c1ccccc1C(F)(F)F | 0% | 56% | -8 | 7 | -2%
O=C(c1ccccc1Br)N1N=C(c2ccccc2)CC1c1ccccc1F (configuration not stated) | ? | ? | -9 | 12 | 5%
Cc1ccc(NC(=O)c2ccc(CSc3nnc(C)s3)cc2)cc1 | 109% | 462% | 140* | 55* | 2%
